Laboratory results: PubChem BioAssay (NCATS)
Inconclusive results are not listed. The source made the active and inactive calls. Calls come from the whole dose curve; as a rule, active = well fitted inhibition curve with a large enough effect; inconclusive = small, poorly fitted or top-dose-only effect; inactive = flat fitted curve, though single readings scatter.

Target: Ubiquitin carboxyl-terminal hydrolase 1 (Homo sapiens) (UniProt O94782)
Test: Inhibitors of USP1/UAF1: Pilot qHTS (AID 504865); note: nearly all actives have a fitted effect of over 35% in size;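 for activity change, negative = inhibition: rhodamine fluorescence freed from ubiquitin-rhodamine substrate followed over time; top concentration of the series differs between compounds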
Conditions: purified USP1/UAF1, Ub-rhodamine cleavage fluorescence; series mostly up to 114 µM; activity change, negative = inhibition: at the top concentration
How it was run: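 Deubiquitinase activity followed as kinetic rhodamine fluorescence release from 150 nM Ub-Rho. 1 nM USP1/UAF1 with compound, after 15 min room-temperature preincubation, in HEPES pH 7.8 buffer containing TCEP, EDTA, BSA and Tween-20.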
% is set by controls: 0 for no effect and ±100 for the full control effect; potency is the fitted concentration of half-maximal effect.

Ubiquitin carboxyl-terminal hydrolase 1 (Homo sapiens), sequence (O94782 whole entry, looked up): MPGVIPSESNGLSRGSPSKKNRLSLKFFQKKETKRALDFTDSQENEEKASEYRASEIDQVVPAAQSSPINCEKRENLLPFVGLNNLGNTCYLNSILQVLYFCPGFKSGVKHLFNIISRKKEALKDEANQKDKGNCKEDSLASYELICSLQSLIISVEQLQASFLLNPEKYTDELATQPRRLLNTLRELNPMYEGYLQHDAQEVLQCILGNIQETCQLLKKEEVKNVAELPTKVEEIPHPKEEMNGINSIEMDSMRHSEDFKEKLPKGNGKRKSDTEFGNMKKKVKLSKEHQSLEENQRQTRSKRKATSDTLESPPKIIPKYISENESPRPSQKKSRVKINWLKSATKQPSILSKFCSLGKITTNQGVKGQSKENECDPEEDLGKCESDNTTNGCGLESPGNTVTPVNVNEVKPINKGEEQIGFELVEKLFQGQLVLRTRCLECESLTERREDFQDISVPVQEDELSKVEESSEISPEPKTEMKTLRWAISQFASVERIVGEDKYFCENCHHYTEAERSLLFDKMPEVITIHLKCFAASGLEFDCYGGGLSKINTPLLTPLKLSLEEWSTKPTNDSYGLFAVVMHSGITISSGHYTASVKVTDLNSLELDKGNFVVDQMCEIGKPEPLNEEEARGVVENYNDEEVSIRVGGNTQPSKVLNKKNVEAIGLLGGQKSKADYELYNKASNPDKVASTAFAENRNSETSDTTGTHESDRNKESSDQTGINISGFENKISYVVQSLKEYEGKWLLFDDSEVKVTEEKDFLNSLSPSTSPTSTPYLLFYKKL

SMILES | activity change, negative = inhibition | Potency
O=C(Oc1ccccc1C(=O)O)c1ccccc1O | 0.724% (inactive) | –
O=c1cc[nH]c(=O)[nH]1 | -10.3% (inactive) | –
COc1ccc2[nH]c(S(=O)Cc3ncc(C)c(OC)c3C)nc2n1 (stereo not drawn) | -8.33% (inactive) | –
CC(C)(C)C(=O)NCCCC(=O)O | -6.41% (inactive) | –
CN1CCOC(c2ccccc2)c2ccccc2C1 (stereo not drawn) | -9.94% (inactive) | –
CCN(CC)CCNC(C(=O)OCCC(C)C)c1ccccc1 (stereo not drawn) | -8.3% (inactive) | –
O=Cc1ccccc1C=O | – | 50.1 µM (active)
O=C(O)c1ccccc1-c1ccc(C(F)(F)F)cc1 | 0.705% (inactive) | –
NC(=O)NNc1ccccc1 | – | inactive
NS(=O)(=O)c1cc2c(cc1Cl)NC(CSCc1ccccc1)=NS2(=O)=O | -2.99% [at 54.9 µM] (inactive) | –
Cc1c(Cl)cccc1Nc1ccccc1C(=O)O | -13.3% [at 54.9 µM] (inactive) | –
Cc1cccc(C)c1NC(=O)CN(CC(=O)O)CC(=O)O | 0.0733% (inactive) | –
O=C(O)c1ccccc1O | – | inactive
O=C(O)c1ccccn1 | 2.76% (inactive) | –
CC(=O)NC(Cc1ccccc1)C(=O)O (stereo not drawn) | 1.64% (inactive) | –
O=C(O)[C@@H]1CSCN1 | -3.23% (inactive) | –
NCC(=O)CCC(=O)O | -5.93% (inactive) | –
CN(C)CCN(Cc1ccccc1)c1ccccn1 | -8.65% (inactive) | –
CCn1cc(C(=O)O)c(=O)c2cnc(N3CCNCC3)nc21 | 15% [at 54.9 µM] (inactive) | –

SMILES | activity change, negative = inhibition | Potency
[O-][n+]1cccc(CO)c1 | -1.56% (inactive) | –
COc1cc(C)c(Cc2cnc(N)nc2N)cc1OC | -0.146% (inactive) | –
OCC(O)CN1CCN(c2ccccc2)CC1 (stereo not drawn) | -5.77% (inactive) | –
CCC(=O)c1ccc(O)cc1 | -2.83% (inactive) | –
NC(=O)NC(=O)Cc1ccccc1 | 1.92% (inactive) | –
Cc1ncc(COP(=O)(O)O)c(C=O)c1O | -9.6% (inactive) | –
Nc1ccc(S(=O)(=O)Nc2ccccc2)cc1 | -3.09% (inactive) | –
CCCCc1ncc(/C=C(\Cc2cccs2)C(=O)O)n1Cc1ccc(C(=O)O)cc1 | -7.06% (inactive) | –
O=C(O)COc1nn(Cc2ccccc2)c2ccccc12 | -9.17% (inactive) | –
N[C@@H](CSCCCO)C(=O)O | 1.88% (inactive) | –
CC(=O)Nc1ccc(/C=N/NC(N)=S)cc1 | – | inactive
CCCCN(CCCC)CCCOC(=O)c1ccc(N)cc1 | 2.49% [at 54.9 µM] (inactive) | –
CC(=O)c1ccc2c(c1)N(CCCN(C)C)c1ccccc1S2 | -1.18% [at 54.9 µM] (inactive) | –
Cc1cc(O)cc2c1O[C@](C)(CCC[C@H](C)CCC[C@H](C)CCCC(C)C)CC2 | -4.23% (inactive) | –
CN1CCC[C@@H]1Cc1c[nH]c2ccc(CCS(=O)(=O)c3ccccc3)cc12 | -7.02% (inactive) | –
O=c1[nH]c(=O)c2[nH]c(=O)[nH]c2[nH]1 | -8.67% (inactive) | –
C[C@@H]1CN(c2c(F)c(F)c3c(=O)c(C(=O)O)cn(C4CC4)c3c2F)C[C@H](C)N1 | 0.956% (inactive) | –
COc1cc2[nH]c(=O)[nH]c(=O)c2cc1OC | -8.28% [at 54.9 µM] (inactive) | –
CCOC(=O)[C@H](CCc1ccccc1)N[C@@H](C)C(=O)N1C(=O)N(C)C[C@H]1C(=O)O | -4.07% (inactive) | –
